Bioassay records: PubChem, National Center for Advancing Translational Sciences (NCATS)
mTORC1 inh: inhibitors of mTORC1 signaling in Tsc2-/- p53-/- MEF cells; 0.78% of 44,000 active; Tsc2-/- p53-/- MEF, phospho-rpS6 immunofluorescence/PI, 24 h; Potency, µM (top dose mostly 38.3 µM), usual class: inhibitors; also: nearly all actives have a fitted effect of over 50% in size
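Readout is phospho-S6 Alexa 488 signal normalized to PI per well, reported as % active cells with thresholds set from rapamycin (7.5 nM) and DMSO controls. Cells: Tsc2-/-, p53-/- MEFs, 24 hrs compound at 37 C; PI cell number serves as viability.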
S16 viability: toxic to S16 Pmp22-F2sN Schwann cells | S16 Pmp22-F2sN Schwann cells viability, CellTiter-Glo, 24 h | 0.48% of 43,000 active | Potency, µM (highest dose often 57.5 µM), hits mostly cytotoxic; also: nearly all actives have a fitted effect of over 65% in size
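S16 Schwann cells carrying the Pmp22-F2sN reporter, seeded in 1536-well format, were exposed to library compounds for 24 h at 37C. Viability was read as CellTiter-Glo luminescence after 15 min at room temperature.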
p53null 32C tox: kills p53 null cells at the permissive temperature | AID 903 | Potency, µM (doses to about 46.1 µM), most hits filed as cytotoxic | H1299-neo p53 null cells, ATP luminescence, 24 h, 32C | 0.62% of 55,000 active; also: nearly all actives have a fitted effect of over 55% in size
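Cytotoxicity: H1299-neo (no p53), 32C, 24 h treatment. Concentrations up to 46 uM. Readout cellular ATP, luminescence. Normalization to DMSO basal and tamoxifen 100 uM maximal kill.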
p53null 39C kill: kills p53 null cells at the nonpermissive temperature | H1299 p53-null (neo) cells, 39C, ATPlite viability, 24 h | Potency, µM (series often up to 46.1 µM), hits mostly cytotoxic | 0.97% of 55,000 active; also: nearly all actives have a fitted effect of over 50% in size
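Temperature-shift cytotoxicity format: compound titrations on p53-null or A138V-expressing H1299 cells held 24 hr at 39C, cell ATP then measured, AC50 from Hill model.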
PMP22 txn: PMP22 gene transcription modulation | S16 Pmp22-F2sN Schwann cells (luciferase reporters placed in the Pmp22 gene), FLuc/NLuc coincidence luminescence, 24 h | Potency, µM (top dose mostly 57.5 µM), most hits filed as inhibitors | 2% of 43,000 active | AID 1508649; active = clear falling dose curves in both reporters; inconclusive = both reporters move, but less clearly or upward; inactive = either reporter flat; the % is the NLuc reporter signal
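qHTS, 1536-well. Cells seeded, compounds added by pin tool, 24 h 37C. Nano-Glo reagent 1 (lysis/FLuc), 10 min RT, read; Stop&Glo, 10 min RT, read NLuc.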
Hits are given with their value. Most compounds without a hit are left out; they make up all but 3.2% or so of the library. Unless noted, calls follow the shape of the dose curve; as a rule, active = well fitted curve in the direction sought with a large enough effect; inconclusive = small, poorly fitted or top-dose-only effect, or another doubt; inactive = no such curve, though single readings can be large; an effect the other way counts as inactive or inconclusive.

Results for Cc1ccc2scc(N3CCCCC3C)c(=O)c2c1 (configuration not stated) ?
mTORC1 inh: inactive; S16 viability: inactive; p53null 32C tox: 13µM; p53null 39C kill: 16µM; PMP22 txn: inactive

What do the screens show for `Cc1ccc(Nc2ncnc3c2nc2n3CCCC2)c(Br)c1`?
mTORC1 inh: inactive; S16 viability: inactive; p53null 32C tox: inconclusive; p53null 39C kill: 11.2µM; PMP22 txn: inactive

Results for Cc1ccc(NS(=O)(=O)c2cc(-c3cnc(C4CC4)o3)ccc2C)cc1Cl ?
mTORC1 inh: inconclusive; S16 viability: 14µM; p53null 32C tox: inactive; p53null 39C kill: inconclusive; PMP22 txn: inconclusive

How did CCOC(=O)c1ccc(NC(=O)Cn2cc(C(=O)c3ccc(Cl)cc3)c(=O)c3ccc(C)nc32)cc1 do in these assays?
mTORC1 inh: inactive; S16 viability: inconclusive; p53null 32C tox: inactive; p53null 39C kill: inactive; PMP22 txn: 12µM

Results for CCN(Cc1ccccc1)C(=O)Cn1c(=O)n(-c2cccc(C)c2)c(=O)c2c1c1cc(OC)ccc1n2C ?
mTORC1 inh: inactive; S16 viability: inactive; p53null 32C tox: inactive; p53null 39C kill: inactive; PMP22 txn: inconclusive

How did Cc1ccc(NC(=O)c2nc(S(C)(=O)=O)ncc2N(Cc2ccco2)Cc2ccccc2F)c(C)c1 do in these assays?
mTORC1 inh: inactive; S16 viability: inactive; p53null 32C tox: inactive; p53null 39C kill: inactive; PMP22 txn: inactive

How did Cn1nnnc1SCCNCc1ccc(OCc2ccccc2Cl)cc1 do in these assays?
mTORC1 inh: inactive; S16 viability: inactive; p53null 32C tox: inconclusive; p53null 39C kill: inactive; PMP22 txn: inactive

What do the screens show for `CCOc1ccc(-c2cc(C(=O)NCCc3ccc(Cl)cc3)c3ccccc3n2)cc1`?
mTORC1 inh: inactive; S16 viability: inactive; p53null 32C tox: inconclusive; p53null 39C kill: inactive; PMP22 txn: inactive

How did CC(=O)c1ccc(NS(=O)(=O)c2cc(-c3cnc(C4CC4)o3)ccc2C)cc1 do in these assays?
mTORC1 inh: inactive; S16 viability: inconclusive; p53null 32C tox: inactive; p53null 39C kill: inactive; PMP22 txn: inconclusive

Results for CCOC(=O)c1ccc(-c2ccc(/C=C(\C#N)c3nc4ccc(C)cc4[nH]3)o2)cc1 ?
mTORC1 inh: inactive; S16 viability: inconclusive; p53null 32C tox: inconclusive; p53null 39C kill: 6.3µM; PMP22 txn: inactive

What do the screens show for `CCOc1ccc(CC(=O)NCCS(=O)(=O)N2CCN(c3ccc(OC)cc3)CC2)cc1`?
mTORC1 inh: inactive; S16 viability: inactive; p53null 32C tox: inactive; p53null 39C kill: inactive; PMP22 txn: inactive

How did Cc1c(Cl)ccc2sc(NC(=O)c3ccc(S(=O)(=O)N4CCCC4)cc3)nc12 do in these assays?
mTORC1 inh: inactive; S16 viability: inactive; p53null 32C tox: inactive; p53null 39C kill: inactive; PMP22 txn: inactive

What do the screens show for `COc1ccc(-c2cc(C(F)(F)F)nc(S(=O)(=O)CCCC(=O)Nc3ccccc3C(F)(F)F)n2)cc1OC`?
mTORC1 inh: 18µM; S16 viability: inconclusive; p53null 32C tox: inactive; p53null 39C kill: inconclusive; PMP22 txn: inconclusive

Results for CNC(=O)c1cc2c(s1)CCCCCC2 ?
p53null 32C tox: inactive; p53null 39C kill: inactive

Results for Cc1cccc(N2CCN(c3ncnc4c3nc3n4CCCCC3)CC2C)c1 (configuration not stated) ?
mTORC1 inh: 9.27µM; S16 viability: 8.91µM; p53null 32C tox: inactive; p53null 39C kill: inconclusive; PMP22 txn: 4.39µM

What do the screens show for `O=C(Nc1cccc(S(=O)(=O)Nc2ccc(Cl)cc2)c1)c1cc2c(s1)CCCC2`?
p53null 32C tox: inactive; p53null 39C kill: 2.8µM

What do the screens show for `CCCSCCCNC(=O)C1CCN(C(=O)c2cc3sccc3n2C)CC1`?
mTORC1 inh: inactive; S16 viability: inactive; p53null 32C tox: inactive; p53null 39C kill: inactive; PMP22 txn: inactive

What do the screens show for `Cc1ccc(NC(=O)Cn2nc(C(F)(F)F)c3c2CCCC3)cc1C`?
mTORC1 inh: inactive; S16 viability: inactive; p53null 32C tox: inactive; p53null 39C kill: inactive; PMP22 txn: inconclusive

How did COc1ccc(C)cc1NC(=O)C(Cc1ccccc1)NS(=O)(=O)c1ccc(Br)s1 (configuration not stated) do in these assays?
mTORC1 inh: 6.6µM; S16 viability: inactive; p53null 32C tox: inactive; p53null 39C kill: inconclusive; PMP22 txn: inconclusive

What do the screens show for `COC(=O)c1cc(S(=O)(=O)N2CCN(c3cccc(C)c3)C(C)C2)cn1C` (configuration not stated)?
mTORC1 inh: inactive; S16 viability: inactive; p53null 32C tox: inactive; p53null 39C kill: 13µM; PMP22 txn: inactive

What do the screens show for `CCc1ccc(OCC(=O)Nc2ncn[nH]2)c(Br)c1`?
mTORC1 inh: inactive; S16 viability: inactive; p53null 32C tox: 2µM; p53null 39C kill: 1.26µM; PMP22 txn: inactive

How did Cc1cccc(CS(=O)(=O)c2ncc(Cl)c(C(=O)Nc3nnc(C(C)C)s3)n2)c1 do in these assays?
mTORC1 inh: 16µM; S16 viability: inconclusive; p53null 32C tox: inactive; p53null 39C kill: 13µM; PMP22 txn: 9.6µM

Results for O=C(C1CC1)N1CCc2cc(Br)cc(S(=O)(=O)Nc3ccc(C(F)(F)F)cc3)c21 ?
mTORC1 inh: inconclusive; S16 viability: inactive; p53null 32C tox: inconclusive; p53null 39C kill: 16µM; PMP22 txn: inconclusive

What do the screens show for `CCc1ccc(C(=O)c2cn(CC(=O)Nc3ccc4c(c3)OCO4)c3ccc(Cl)cc3c2=O)cc1`?
mTORC1 inh: inconclusive; S16 viability: inactive; p53null 32C tox: inactive; p53null 39C kill: inconclusive; PMP22 txn: inconclusive

How did Cc1cc(S(=O)(=O)NCC(c2ccco2)S(=O)(=O)c2cccs2)ccc1F (configuration not stated) do in these assays?
mTORC1 inh: inactive; S16 viability: 10µM; p53null 32C tox: inactive; p53null 39C kill: inactive; PMP22 txn: 9µM

What do the screens show for `Clc1cccc(Nc2ncnc3c2nc2n3CCCCC2)c1`?
mTORC1 inh: inactive; S16 viability: inactive; p53null 32C tox: inactive; p53null 39C kill: inactive; PMP22 txn: inconclusive

How did CCC(C)NC(=O)c1ccc2nc(Cc3ccc(OC)cc3)oc2c1 (configuration not stated) do in these assays?
mTORC1 inh: inactive; S16 viability: inactive; p53null 32C tox: inactive; p53null 39C kill: inactive; PMP22 txn: inactive

How did CCCn1c2ccccc2c2cnn(CC(=O)NCc3ccccc3Cl)c(=O)c21 do in these assays?
mTORC1 inh: inactive; S16 viability: inactive; p53null 32C tox: inactive; p53null 39C kill: inactive; PMP22 txn: inactive

What do the screens show for `CCOC(=O)c1c(C)oc2c(Cl)cc(NS(=O)(=O)c3ccc(Cl)c(C)c3)cc12`?
mTORC1 inh: inactive; S16 viability: inactive; p53null 32C tox: inactive; p53null 39C kill: 5.01µM; PMP22 txn: inconclusive

What do the screens show for `NC(=O)c1ccccc1N/C=C/C(=O)c1cccs1`?
p53null 32C tox: 13µM; p53null 39C kill: 11µM

What do the screens show for `Cc1cc(S(=O)(=O)Nc2ccc3oc4c(c3c2)CCCC4)ccc1Cl`?
mTORC1 inh: inactive; S16 viability: inactive; p53null 32C tox: inconclusive; p53null 39C kill: 17.8µM; PMP22 txn: inconclusive

How did Cc1ccccc1CNC(=O)c1cnc2sc(N3CCOCC3)nn2c1=O do in these assays?
mTORC1 inh: inactive; S16 viability: inactive; p53null 32C tox: inactive; p53null 39C kill: inactive; PMP22 txn: inconclusive
